Common to all, as to experiment: NCI-60 one-dose screen, 48 h (100 = growth as untreated, 0 = no growth, -100 = all killed)
The subject of one assay is SK-MEL-2 melanoma. To be noted: 10 µM unless noted.
Another assay concerns EKVX NSCLC. Conditions: 10 µM unless noted.
Another assay deals with SN12C renal. To be noted: 10 µM unless noted.
The test system of a further assay is UO-31 renal. Conditions: 10 µM unless noted.
The next assay deals with ACHN renal. To be noted: 10 µM unless noted.
Another assay concerns CAKI-1 renal. Conditions: 10 µM unless noted.
For another assay, the system named is A498 renal. Conditions: 10 µM unless noted.
Another assay relates to CCRF-CEM leukemia. To be noted: 10 µM unless noted.
Another assay relates to MOLT-4 leukemia. To be noted: 10 µM unless noted.
In a further assay the test system is SR leukemia. Conditions: 10 µM unless noted.
A further assay has as its system RPMI-8226 leukemia. To be noted: 10 µM unless noted.
A further assay concerns OVCAR-8 ovarian. To be noted: 10 µM unless noted.
Another assay concerns OVCAR-5 ovarian. Conditions: 10 µM unless noted.
The test system of a further assay is OVCAR-4 ovarian. To be noted: 10 µM.
In the next assay the test system is SK-OV-3 ovarian. To be noted: 10 µM unless noted.
Another assay deals with IGROV1 ovarian. Conditions: 10 µM unless noted.
A further assay relates to OVCAR-3 ovarian. To be noted: 10 µM unless noted.
The test system of a further assay is HS 578T breast. To be noted: 10 µM unless noted.
The test system of a further assay is NCI/ADR-RES ovarian. Conditions: 10 µM unless noted.
For another assay, the system named is TK-10 renal. To be noted: 10 µM unless noted.

Experimental findings from PubChem BioAssay (NCI) are described below.

Compounds without any hit were thinned out: in the full panel of roughly 83,000, 20% have a hit.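 Activity criterion: percent growth below 10, measured after cells in 96-well plates were exposed to a single compound concentration for 48 hours.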 Unmarked numbers belong to inactive results. Calls of active or inactive are those of the source.

With `CC1Cc2c(Cl)ncnc2N(C)c2ccccc21` (stereo not drawn), the growth in the assay with SK-MEL-2 melanoma was -28.2% (active); in the assay with EKVX NSCLC, 21.7%; in the assay on SN12C renal, 15.8%; with UO-31 renal, 10.4%; in the assay with ACHN renal, 26%; in the assay with CAKI-1 renal, 19.3%. For the same molecule, the growth with A498 renal was -18.4% (active); in the assay with CCRF-CEM leukemia, 34.2%; in the assay on MOLT-4 leukemia, 8.61% (active); in the assay with SR leukemia it was 6.5% (active); in the assay with RPMI-8226 leukemia it was 12.2%; in the assay with OVCAR-8 ovarian, 10.7%. Also, the growth in the assay on OVCAR-5 ovarian was 41.8%; in the assay with OVCAR-4 ovarian, 21.5%; with SK-OV-3 ovarian, 15.8%; in the assay on IGROV1 ovarian, 50.5%; in the assay with OVCAR-3 ovarian, 10.6%; in the assay on HS 578T breast, 24.6%. In addition, the growth in the assay on NCI/ADR-RES ovarian was 16.6%.

`C[n+]1c(-c2ccccc2)c2cc(N)ccc2c2ccccc21`: the growth is 19.6% in the assay on SK-MEL-2 melanoma; 26.6% in the assay on EKVX NSCLC; 4.79% (active) in the assay with SN12C renal; 89.9% in the assay with UO-31 renal; 95.7% with ACHN renal; 110% with CAKI-1 renal. In addition, the growth with A498 renal is 126%; in the assay with CCRF-CEM leukemia, 50.9%; with MOLT-4 leukemia it was 33.5%; in the assay on SR leukemia, 21.9%; in the assay with RPMI-8226 leukemia it was 17.7%; in the assay on OVCAR-8 ovarian, 34%. The growth with OVCAR-5 ovarian was 107%; with OVCAR-4 ovarian, 29.8%; with IGROV1 ovarian, 23.6%; in the assay on OVCAR-3 ovarian, 69.7%; in the assay on HS 578T breast, 27.1%; with NCI/ADR-RES ovarian, 100%.

Take `Fc1cc2[nH]ncc2c2c3c(c(-c4cn[nH]c4)nc12)CCCC3`: the growth with SK-MEL-2 melanoma is -30.7% (active); with EKVX NSCLC it was 13.1%; in the assay on SN12C renal it was 7.63% (active); in the assay with UO-31 renal, -13.7% (active); with ACHN renal it was 1.61% (active); with CAKI-1 renal, 2.83% (active). Also, the growth in the assay with A498 renal was -56.5% (active); in the assay with CCRF-CEM leukemia, 7.75% (active); in the assay on MOLT-4 leukemia, 2.1% (active); in the assay with SR leukemia, 13.8%; in the assay with RPMI-8226 leukemia, 1.77% (active); in the assay on OVCAR-8 ovarian, 4.78% (active). Also, the growth in the assay with OVCAR-5 ovarian is 4.24% (active); with OVCAR-4 ovarian, 16.1%; in the assay on IGROV1 ovarian it was 1.4% (active); with OVCAR-3 ovarian it was 7.22% (active); with HS 578T breast, -3.3% (active); in the assay with NCI/ADR-RES ovarian, 34.7%.

Turning to `COc1ccc(-c2cc(-c3ccccc3)nc(SCCCCCC(=O)NO)n2)cc1`, the growth in the assay with SK-MEL-2 melanoma was 61.4%; with EKVX NSCLC it was 67.5%; in the assay with SN12C renal, 81.4%; with UO-31 renal it was 41.6%; with ACHN renal, 48.9%; with CAKI-1 renal, 33.4%. Moreover, the growth in the assay on A498 renal was 57.1%; with CCRF-CEM leukemia, 13.8%; in the assay on MOLT-4 leukemia, 9.24% (active); in the assay on SR leukemia, 21.9%; in the assay with RPMI-8226 leukemia, 21.2%; in the assay with OVCAR-8 ovarian, 36.1%. Moreover, the growth was 41.4% in the assay with OVCAR-5 ovarian; 80.1% in the assay on OVCAR-4 ovarian; 50.3% in the assay with SK-OV-3 ovarian; 51.7% with IGROV1 ovarian; 65% with OVCAR-3 ovarian; 56% with HS 578T breast. Moreover, in the assay with NCI/ADR-RES ovarian, the growth is 56.9%.

For the molecule `CC(C)c1ccc(/C=N/N=C(N)N)cc1`, the growth was 102% with SK-MEL-2 melanoma; 87.1% with EKVX NSCLC; 93.8% with SN12C renal; 73.2% in the assay on UO-31 renal; 95.1% in the assay with TK-10 renal; 106% with A498 renal. Moreover, the growth is 35.7% in the assay with CCRF-CEM leukemia; 45.7% in the assay with MOLT-4 leukemia; 21.6% with SR leukemia; 17.1% in the assay on RPMI-8226 leukemia; 89.8% with OVCAR-8 ovarian; 89.5% with OVCAR-5 ovarian. Moreover, the growth in the assay with SK-OV-3 ovarian is 85.5%; in the assay with IGROV1 ovarian, 89.5%; in the assay on OVCAR-3 ovarian it was 72.6%; in the assay on HS 578T breast, 97.8%; in the assay on NCI/ADR-RES ovarian it was 79.4%.

As for `CCC(Br)(CC)C(=O)c1ccc(OCC(=O)O)c(Cl)c1Cl`, the growth with SK-MEL-2 melanoma is 94.6%; in the assay on EKVX NSCLC, 95.3%; in the assay on SN12C renal it was 89.1%; in the assay with UO-31 renal, 92.1%; in the assay with ACHN renal, 108%; in the assay on CAKI-1 renal it was 83.8%. Also, the growth in the assay on CCRF-CEM leukemia is 116%; with MOLT-4 leukemia it was 109%; in the assay with SR leukemia, 120%; with RPMI-8226 leukemia it was 121%; in the assay with OVCAR-8 ovarian, 97.4%; with OVCAR-5 ovarian it was 106%. Further, the growth in the assay on OVCAR-4 ovarian is 97.4%; in the assay on SK-OV-3 ovarian, 94.3%; with OVCAR-3 ovarian it was 116%; in the assay on HS 578T breast, 107%; in the assay on NCI/ADR-RES ovarian, 99.1%.

`Cc1cc(C)c(O)c(CNCCCNCc2cc(C)cc(C)c2O)c1`: the growth was 88.5% in the assay with SK-MEL-2 melanoma; 75% with EKVX NSCLC; 73.4% in the assay with SN12C renal; 28.2% in the assay with UO-31 renal; 73.6% in the assay with ACHN renal; 62.1% in the assay with CAKI-1 renal. In addition, the growth in the assay with A498 renal is 47%; in the assay on CCRF-CEM leukemia, 68.4%; in the assay on MOLT-4 leukemia, 67.5%; in the assay on SR leukemia it was -30.5% (active); in the assay on RPMI-8226 leukemia it was 28.5%; in the assay with OVCAR-8 ovarian, 82.2%. For the same molecule, the growth in the assay with OVCAR-5 ovarian is 74.6%; with SK-OV-3 ovarian it was 89.3%; in the assay on IGROV1 ovarian, 62%; with OVCAR-3 ovarian, 77%; in the assay on HS 578T breast, 11.2%; in the assay on NCI/ADR-RES ovarian, 72.5%.

As for `CCN(CC)CCS(=O)(=O)CCNc1ccnc2cc(Cl)ccc12`, the growth is 15.2% in the assay with SK-MEL-2 melanoma; 26.7% in the assay on EKVX NSCLC; 18.5% with SN12C renal; -25.6% (active) with UO-31 renal; 7.29% (active) with ACHN renal; 8.63% (active) in the assay with CAKI-1 renal. Further, the growth is -29.1% (active) in the assay on A498 renal; 3.54% (active) in the assay with CCRF-CEM leukemia; -30.1% (active) in the assay on MOLT-4 leukemia; 6.28% (active) in the assay with SR leukemia; -4.96% (active) in the assay on RPMI-8226 leukemia; 14.5% in the assay with OVCAR-8 ovarian. The growth was 18.6% in the assay on OVCAR-5 ovarian; 24.7% with OVCAR-4 ovarian; 22.5% with SK-OV-3 ovarian; -14.9% (active) in the assay with OVCAR-3 ovarian; -14.2% (active) in the assay on NCI/ADR-RES ovarian.
